Experimental findings from PubChem BioAssay (NCATS) are described below.

The structures appear in SMILES notation. Several values for one entry are separate records, joined by “and”; a condition that tells them apart may be missing. Equal entries are not always repeated. Records with an inconclusive call do not appear. Activity calls are given as the source filed them. Unless noted, the call rests on the fitted dose curve; in most records, active means well fitted curve in the direction sought with a large enough effect; inconclusive means small, poorly fitted or top-dose-only effect, or another doubt; inactive means no such curve, though single readings can be large; an effect the other way counts as inactive or inconclusive.

The target in experiment [1] is Mitogen-activated protein kinase 10 (Mus musculus) (UniProt Q61831). The experiment can be described thus: JNK3 AlphaScreen Assay (AID 530; active means well fitted curve in either direction with a large enough effect, not every such curve was filed as active;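 further: kinase came from lysate of stimulated human HepG2 cells; signal reports phosphorylation of biotinylated GST-cJun 1-79 at Ser73 with 10 µM ATP; on the % scale 0 is the no-effect control and ±100 the full control effect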). The gist of the method:
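Biotinylated GST-cJun(1-79) served as substrate for JNK3 in HepG2 lysates stimulated with IL-1beta and TNF-alpha. ATP was 10 uM final, pH 7.6. Ser73 phosphorylation was quantified by AlphaScreen (680 nm excitation).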

A short description of experiment [2]: Cell Viability - N2a (AID 540).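 Further: cells exposed to compound for 40 h at 37 °C; plate controls were DMSO alone for no effect and tamoxifen control for full effect; nearly all actives have a fitted effect of over 45% in size.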 The settings on record: N2a mouse neuroblastoma cell viability; activity change, negative = cytotoxicity: at 92.2 µM (top of the series). Put shortly:
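N2a mouse neuroblastoma, 1500 cells/well, 5 hr settle; compound 40 hr, 37 °C; CellTiter-Glo 20 min RT; luminescence; Hill-fit AC50.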

A short description of experiment [3]: Cell Viability - HUV-EC-C (AID 542).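 Further: cells exposed to compound for 40 hours; on the % scale 0 is the no-effect control and ±100 the full control effect; nearly all actives have a fitted effect of over 35% in size.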 Put shortly:
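Luminescent ATP read-out (CellTiter-Glo, 20 min room temperature) after 40 hr compound treatment of HUV-EC-C cells at 37 °C. Concentration-response data fitted with the standard Hill equation to give AC50; tamoxifen and doxorubicin served as positive controls.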

Experiment [4] is described as follows: Cell Viability - Mesenchymal (AID 546).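 Further: cells exposed to compound for 40 hours before reading; 0% = DMSO only and -100% = 100 µM tamoxifen.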 Put shortly: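 In this qHTS cytotoxicity format, glomerulus-derived human mesenchymal kidney cells received compound for 40 hr, then luciferase-based ATP quantitation. Concentration-response data were fitted with the Hill equation.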
Experiment [5] in a line: Cellular Toxicity (caspase-3) Renal Proximal Tubule (AID 667).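 Further: cells exposed to compound for 16 hours at 37 °C before detection; 0% = DMSO basal and 100% = 10 µM staurosporine.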 Put shortly:
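Caspase 3/7 activation measured by luminescent aminoluciferin release in primary rat proximal tubule cells after 16 hr compound exposure at 37 °C. AC50 from Hill-fitted concentration-response, scaled between DMSO and 10 uM staurosporine.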

The target of experiment [6] is Cytochrome P450 3A4 (Homo sapiens) (UniProt P08684). As to the kind of experiment: qHTS Assay for Inhibitors and Substrates of Cytochrome P450 3A4 (AID 884). Further: on the % scale 0 is the no-effect control and ±100 the full control effect; nearly all actives have a fitted effect of over 50% in size. The gist of the method:
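Luminescent readout of luciferin produced by CYP3A4 (20 nM) dealkylation of Luciferin-PPXE, 25 uM (its KM). NADPH-driven reaction ran 60 min at RT after 10 min compound preincubation; data scaled to 57 uM ketoconazole as 100% inhibition.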
In general terms: Quantitative high-throughput screening tests each substance at several concentrations.

Experiment [7] is described as follows: Cell Viability - LYMP2-005 (AID 967).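 Further: plate controls were DMSO only for no effect and 92 µM tetraoctylammonium bromide control for full effect.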 Put shortly: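 LYMP2-005 human lymphoblastoid cells (2500/well) were treated with compounds for 24 h at 37 C. Intracellular ATP was then measured by CellTiter-Glo luminescence after 30 min at room temperature. AC50 values came from Hill-equation fits of qHTS concentration-response data.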
A short description of experiment [8]: Cell Viability - LYMP2-010 (AID 981).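 Further: cells exposed to compound for 24 hours at 37 °C; on the % scale 0 is the no-effect control and ±100 the full control effect; nearly all actives have a fitted effect of over 55% in size.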 The gist of the method: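 qHTS cytotoxicity, 1536-well: 2500 cells/well, 5 hr settle, 24 hr compound at 37 C, CellTiter-Glo 30 min RT, luminescence read. Decrease in ATP = toxicity; AC50 via standard Hill equation. Positive control tetraoctylammonium bromide.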
Experiment [9] is described as follows: Cell Viability - LYMP2-016 (AID 984).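 Further: cells exposed to compound for 24 hours at 37 °C; on the % scale 0 is the no-effect control and ±100 the full control effect; nearly all actives have a fitted effect of over 55% in size.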 The gist of the method: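 Cytotoxicity was scored by luminescent ATP content (CellTiter-Glo) after 24 h compound exposure at 37 C of a human lymphoblastoid line at 2500 cells/well. Concentration-response data were fitted to the Hill equation for AC50.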
Experiment [10] is described as follows: Cell Viability - LYMP2-024 (AID 988).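 Further: plate controls were DMSO only for no effect and 92 µM tetraoctylammonium bromide for full effect; nearly all actives have a fitted effect of over 60% in size.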 Put shortly:
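ATP-based luminescence (CellTiter-Glo, 30 min RT) after 24 h compound exposure at 37 C of 2500 lymphoblastoid cells/well; decrease in ATP taken as cytotoxicity. qHTS concentration-response fitted to standard Hill equation for AC50.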

Experiment [11] deals with Vitamin D3 receptor (Homo sapiens) (UniProt P11473). The experiment can be described thus: qHTS assay for small molecule antagonists of vitamin D receptor signaling (AID 588541; calls by dose curve;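 further: receptor activated by calcitriol during compound treatment; on the % scale 0 is the no-effect control and ±100 the full control effect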). The gist of the method: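 VDR-UAS-bla HEK293T cells (2000/well, 2% charcoal-stripped FBS) were treated with titrated compounds plus 1-alpha,25-dihydroxyvitamin D3 (50 nM or 3 nM final) for 16 h at 37 C. CCF4 beta-lactamase fluorescence was read; Hill fits gave IC50.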
Sequence of Vitamin D3 receptor (Homo sapiens) (P11473 whole entry, looked up): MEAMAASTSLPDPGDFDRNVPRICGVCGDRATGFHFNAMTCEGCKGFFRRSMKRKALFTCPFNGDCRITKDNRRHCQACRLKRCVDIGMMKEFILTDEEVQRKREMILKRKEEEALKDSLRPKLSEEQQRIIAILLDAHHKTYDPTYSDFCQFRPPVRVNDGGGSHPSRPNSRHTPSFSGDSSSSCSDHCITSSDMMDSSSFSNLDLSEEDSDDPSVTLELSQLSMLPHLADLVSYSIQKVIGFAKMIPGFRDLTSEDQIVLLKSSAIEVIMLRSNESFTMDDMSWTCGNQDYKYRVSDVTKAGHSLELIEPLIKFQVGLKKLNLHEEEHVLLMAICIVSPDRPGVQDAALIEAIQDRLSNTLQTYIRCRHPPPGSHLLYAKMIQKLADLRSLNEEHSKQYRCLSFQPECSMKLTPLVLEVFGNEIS

The nature of experiment [12]: qHTS assay for small molecule antagonists of retinoid X receptor alpha signaling (AID 588546).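 Further: cells stimulated with 9-cis-retinoic acid as agonist; on the % scale 0 is the no-effect control and ±100 the full control effect.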 The settings on record: HEK293T RXRa-UAS-bla, beta-lactamase ratio, antagonist mode; measured here: W530 green channel, cytotoxicity proxy. Put shortly: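 Beta-lactamase reporter inhibition, read as CCF4 fluorescence ratio (ex 405, em 460/530 nm) after 2 h at RT. HEK293T UAS-bla cells, 2500/well, were stimulated with 9-cis-RA at 500 or 100 nM final alongside test compound for 18 h at 37 C.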

Experiment [13] deals with Voltage-gated inwardly rectifying potassium channel KCNH2 (Homo sapiens) (UniProt Q12809). As to the kind of experiment: qHTS Assay for Small Molecule Inhibitors of the Human hERG Channel Activity (AID 588834).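 Further: top concentration of the series differs between compounds; on the % scale 0 is the no-effect control and ±100 the full control effect; lower thallium flux fluorescence means stronger hERG block; nearly all actives have a fitted effect of over 50% in size.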 The gist of the method:
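hERG block measured as reduced thallium-dye (FluxOR) fluorescence after stimulation buffer addition, read over 2 min. Cells were hERG-BacMam-transduced U2OS exposed to compound ~10 min […]; concentration-response fitted with Hill equation for AC50.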

A short description of experiment [14]: qHTS assay for small molecule disruptors of the mitochondrial membrane potential - 1 hr assay (AID 651754; calls by dose curve; further: on the % scale 0 is the no-effect control and ±100 the full control effect; nearly all actives have a fitted effect of over 35% in size). The gist of the method: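 Read-out: dye fluorescence at 490 nm ex/535 nm em (monomers) and 540 nm ex/590 nm em (aggregates) in HepG2 cells. Compound exposure 1 hr at 37C, followed by 30 min dye loading.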
Experiment [15] is described as follows: qHTS assay for cell viability of HEK293 cells (AID 743288). Further: on the % scale 0 is the no-effect control and ±100 the full control effect; nearly all actives have a fitted effect of over 50% in size. Conditions: ATP luminescence (CellTiter-Glo), 18 h, stronger effect = lower value. Put shortly: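 Readout is luciferase-coupled ATP content (CellTiter-Glo luminescence, 30 min room temperature) as a measure of metabolically competent cells. Parental HEK293 cells were plated 5 h or more before compound addition, then treated 18 h at 37 C.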

The target in experiment [16] is Nuclear receptor subfamily 1 group I member 2 (Rattus norvegicus) (UniProt Q9R1A7). As to the kind of experiment: qHTS assay for small molecule activators of the rat pregnane X receptor (rPXR) signaling pathway (AID 651751; call rule not given here; further: 0% is about no effect). The settings on record: rPXR reporter cells, luciferase (One-Glo), 24 h.
Sequence of Nuclear receptor subfamily 1 group I member 2 (Rattus norvegicus) (Q9R1A7 whole entry, looked up): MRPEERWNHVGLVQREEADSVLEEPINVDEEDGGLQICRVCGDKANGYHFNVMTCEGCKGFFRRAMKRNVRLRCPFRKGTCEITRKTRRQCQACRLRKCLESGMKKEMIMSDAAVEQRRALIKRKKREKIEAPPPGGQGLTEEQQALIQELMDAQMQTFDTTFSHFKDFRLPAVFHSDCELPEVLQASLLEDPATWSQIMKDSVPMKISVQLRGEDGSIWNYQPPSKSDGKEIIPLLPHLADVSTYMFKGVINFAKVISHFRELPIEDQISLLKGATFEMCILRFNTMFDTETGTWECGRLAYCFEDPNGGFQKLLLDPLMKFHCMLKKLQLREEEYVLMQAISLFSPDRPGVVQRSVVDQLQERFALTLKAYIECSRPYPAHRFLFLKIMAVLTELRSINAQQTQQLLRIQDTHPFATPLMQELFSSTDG
A short description of experiment [17]: qHTS assay for small molecule activators of the human pregnane X receptor (PXR) signaling pathway (AID 720659; call rule not given here; further: 0% is about no effect).
Experiment [18] can be described thus: Cell Viability - Renal Proximal Tubule (AID 545).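 Further: cells exposed to compound for 40 hours; 0% = DMSO only and -100% = 100 µM tamoxifen; nearly all actives have a fitted effect of over 40% in size.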 Put shortly: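 Viability taken as intracellular ATP (CellTiter-Glo luminescence) after 40 hr, 37 °C compound treatment of primary proximal tubule cells from rat kidney, 1000 cells/well; Hill-equation fits of qHTS concentration-response data gave AC50.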
A short description of experiment [19]: Cellular Toxicity (caspase-3) Mesangial (AID 660).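 Further: combined caspase 3 and 7 activity read by Caspase-Glo luminescence; cells exposed to compound for 16 h before the caspase read.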 The gist of the method:
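Luminescent Caspase-Glo 3/7 readout (aminoluciferin substrate cleavage, 20 min RT) after 16 h compound exposure at 37 °C of normal human mesangial cells. Signal increase normalized between DMSO basal and 100 uM tamoxifen; Hill-equation AC50.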

Experiment [20] is described as follows: MultiTox-Fluor Cytotoxicity Assay - LYMP1-001 - Live Cells (AID 947).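 Further: 0% = DMSO only and full inhibition = tetraoctylammonium bromide control.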

Sequence of Voltage-gated inwardly rectifying potassium channel KCNH2 (Homo sapiens) (Q12809 whole entry, looked up): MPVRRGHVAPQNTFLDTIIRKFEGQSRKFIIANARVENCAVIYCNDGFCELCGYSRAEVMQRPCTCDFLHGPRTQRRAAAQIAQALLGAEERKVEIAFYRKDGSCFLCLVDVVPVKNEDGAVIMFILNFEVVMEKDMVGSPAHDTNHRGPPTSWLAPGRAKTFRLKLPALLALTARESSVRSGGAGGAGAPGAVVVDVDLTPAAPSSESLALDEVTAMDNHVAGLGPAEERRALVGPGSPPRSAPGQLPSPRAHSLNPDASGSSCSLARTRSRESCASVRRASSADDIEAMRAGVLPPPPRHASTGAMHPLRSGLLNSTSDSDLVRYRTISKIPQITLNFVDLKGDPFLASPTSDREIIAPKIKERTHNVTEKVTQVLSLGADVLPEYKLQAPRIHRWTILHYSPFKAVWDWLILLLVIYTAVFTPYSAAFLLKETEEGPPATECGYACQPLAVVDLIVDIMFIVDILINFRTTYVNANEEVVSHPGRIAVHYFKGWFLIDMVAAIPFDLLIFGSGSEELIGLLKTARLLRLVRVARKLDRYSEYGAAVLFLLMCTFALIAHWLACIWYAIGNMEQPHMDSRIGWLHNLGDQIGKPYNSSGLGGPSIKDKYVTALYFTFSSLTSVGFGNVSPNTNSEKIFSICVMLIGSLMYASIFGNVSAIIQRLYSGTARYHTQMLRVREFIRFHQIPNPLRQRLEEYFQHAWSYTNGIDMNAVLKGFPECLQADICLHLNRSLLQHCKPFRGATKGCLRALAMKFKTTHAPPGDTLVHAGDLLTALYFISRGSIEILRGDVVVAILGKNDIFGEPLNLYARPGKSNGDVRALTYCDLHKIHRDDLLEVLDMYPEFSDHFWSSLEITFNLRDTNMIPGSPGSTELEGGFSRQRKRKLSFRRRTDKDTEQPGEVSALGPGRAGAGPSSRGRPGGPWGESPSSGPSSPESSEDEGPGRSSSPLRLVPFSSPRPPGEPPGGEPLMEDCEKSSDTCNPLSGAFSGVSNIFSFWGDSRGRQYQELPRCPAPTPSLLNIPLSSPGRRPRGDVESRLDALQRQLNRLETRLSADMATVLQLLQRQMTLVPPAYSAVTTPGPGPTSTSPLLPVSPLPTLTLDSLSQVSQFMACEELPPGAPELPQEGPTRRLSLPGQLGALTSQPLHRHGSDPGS
Sequence of Cytochrome P450 3A4 (Homo sapiens) (P08684 whole entry, looked up): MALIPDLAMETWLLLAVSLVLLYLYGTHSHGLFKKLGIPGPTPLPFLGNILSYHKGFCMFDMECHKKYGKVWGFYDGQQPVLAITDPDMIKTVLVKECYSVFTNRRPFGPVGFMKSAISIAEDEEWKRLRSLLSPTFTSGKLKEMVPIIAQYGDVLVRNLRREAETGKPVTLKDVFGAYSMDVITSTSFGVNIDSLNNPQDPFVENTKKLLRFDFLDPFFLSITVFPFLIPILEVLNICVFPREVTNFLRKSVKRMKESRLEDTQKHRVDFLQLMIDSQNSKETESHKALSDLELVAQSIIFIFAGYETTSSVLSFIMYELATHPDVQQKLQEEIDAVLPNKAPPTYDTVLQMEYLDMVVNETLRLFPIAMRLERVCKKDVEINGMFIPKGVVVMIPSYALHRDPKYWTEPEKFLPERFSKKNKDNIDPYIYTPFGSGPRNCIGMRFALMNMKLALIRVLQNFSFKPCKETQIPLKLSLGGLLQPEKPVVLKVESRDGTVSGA

On to `O=NN1CCCCC1`, for which the Potency entry in experiment [1], in experiment [2], in [3], in [4], in [6] and in experiment [7] was “inactive” each time. The Potency result in experiment [8], in [9], in experiment [10], in [13] and in experiment [14] was “inactive” in each case. The compound was called inactive in [5], in experiment [11] and in experiment [17]. Besides, the max response in experiment [12] was -1.5%; in experiment [15] it was -2.6% (inactive); in experiment [16], -1.74% (inactive).
As to `CCNCC`, the Potency result in experiment [1], in [2], in experiment [3], in experiment [6], in experiment [7] and in experiment [8] was “inactive” throughout. Moreover, the Potency entry in experiment [9], in [10], in experiment [13] and in experiment [14] was “inactive” in each case. Moreover, the outcome in [18], in experiment [19], in experiment [20], in [11] and in experiment [17] was inactive. Moreover, the max response in [16] was 0.38% (inactive).
On to `C=CC(=O)OC`, for which the Potency result in experiment [1], in experiment [2], in experiment [3], in experiment [4], in [6] and in [7] was “inactive” each time. Moreover, the Potency result in experiment [8], in experiment [9], in experiment [10], in experiment [13] and in experiment [14] was “inactive” throughout. Further, the call in experiment [19], in experiment [5], in [20], in experiment [11] and in [17] was inactive. Also, the values for the max response in experiment [12], in experiment [15] and in experiment [16] were -10.6%, 4.03% (inactive) and 0.297% (inactive), respectively.
As to `CC(Cl)(Cl)Cl`, the Potency result in experiment [1], in experiment [2], in experiment [3], in experiment [6], in experiment [7] and in experiment [8] was “inactive” in each case. Besides, the Potency result in experiment [9], in experiment [10], in experiment [13] and in experiment [14] was “inactive” each time. Moreover, the outcome in experiment [18], in experiment [19], in experiment [20], in [11] and in experiment [17] was inactive. Moreover, the max response is 0.916% and -3.55% in experiment [12]; 6.17% (inactive) and -1.09% (inactive) in experiment [15]; -1.71% (inactive) and -2.72% (inactive) in [16].
In the case of `ClCc1ccccc1`, the Potency result in experiment [1], in experiment [2], in experiment [3], in experiment [4], in experiment [6] and in experiment [7] was “inactive” each time. In addition, the Potency result in experiment [8], in [9] and in [13] was “inactive” in each case. The result in experiment [18], in experiment [20], in [11] and in [17] was inactive. Besides, the max response in experiment [12] is -2.86%; in experiment [15], -10.4% (inactive); in experiment [16], -2.08% (inactive).
With `CC(=O)NNc1ccccc1`, the Potency result in experiment [1], in [2], in experiment [4], in [7], in experiment [13] and in [14] was “inactive” throughout. Also, the outcome in experiment [18], in [19], in experiment [5], in experiment [20], in experiment [11] and in experiment [17] was inactive. Moreover, the max response in experiment [12] was -2.14%; in experiment [15], 2.18% (inactive); in [16], -6.67% (inactive).
Consider `C=C(Cl)CCl`, for which the Potency entry in experiment [1], in experiment [2], in experiment [3], in experiment [4], in [6] and in experiment [7] was “inactive” in each case. Further, the Potency entry in [8], in [9], in [10], in experiment [13] and in experiment [14] was “inactive” each time. Further, the call in experiment [19], in [20], in experiment [11] and in experiment [17] was inactive. For the same compound, the results for the max response in experiment [12], in [15] and in [16] were 4.21%, -2.76% (inactive) and 1.93% (inactive), respectively.
